The structures appear in SMILES notation. Values joined by “and” are separate entries in the source; they are usually repeats but may differ in a detail not shown here. Equal values may be shown once. Active and inactive are the calls of the source. The call rests on the fitted dose curve; in most records, active means well fitted activation curve with a large enough effect; inconclusive means small, poorly fitted or top-dose-only effect; inactive means flat fitted curve, though single readings scatter.

These results are taken from PubChem BioAssay (NCATS).

Chain of Peroxisome proliferator-activated receptor alpha (Homo sapiens) (Q07869 whole entry, looked up): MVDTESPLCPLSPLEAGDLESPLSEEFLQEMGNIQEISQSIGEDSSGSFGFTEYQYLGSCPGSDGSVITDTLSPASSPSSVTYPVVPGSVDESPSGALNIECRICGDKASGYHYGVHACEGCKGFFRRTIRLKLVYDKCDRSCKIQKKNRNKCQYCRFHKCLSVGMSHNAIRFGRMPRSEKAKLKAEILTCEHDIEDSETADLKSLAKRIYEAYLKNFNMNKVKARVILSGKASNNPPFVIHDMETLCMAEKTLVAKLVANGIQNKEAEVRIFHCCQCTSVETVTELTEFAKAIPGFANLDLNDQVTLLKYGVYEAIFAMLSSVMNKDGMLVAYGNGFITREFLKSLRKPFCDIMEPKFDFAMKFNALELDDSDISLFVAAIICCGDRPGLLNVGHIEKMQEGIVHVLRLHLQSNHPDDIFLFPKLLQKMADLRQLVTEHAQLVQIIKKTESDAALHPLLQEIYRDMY

This test addresses Peroxisome proliferator-activated receptor alpha (Homo sapiens) (UniProt Q07869). Kind of test: qHTS assay for small molecule agonists of the peroxisome proliferator-activated receptor alpha (PPARalpha) signaling pathway (AID 651778). Further: % of control where 0% means no effect. Conditions: PathHunter PPARalpha complementation, chemiluminescence, 6 h; stronger effect = higher value. The source says: National Center for Advancing Translational Sciences [NCATS]
NIH Chemical Genomics Center [NCGC]
U.S. Environmental Protection Agency [EPA]
National Institutes of Environmental Health Sciences [NIEHS]
National Toxicology Program [NTP]
The Peroxisome proliferator-activated receptors (PPARs) are lipid-activated transcription factors of the nuclear receptor superfamily with three distinct subtypes (alpha, garmma and beta/delta). All these subtypes heterodimerize with retinoid X receptor and have different physiological functions. PPARalpha is highly expressed in tissues with high rates of mitochondrial fatty acid oxidation, such as liver, heart, muscle, kidney and cells of the arterial wall. PPARalpha is a major regulator of lipid metabolism and energy homeostasis.
A cell based assay was used to identify activators of PPARalpha. The assay detects binding of a ligand to PPARalpha leading to its activation, translocation and complementation thus forming a functional enzyme capable of hydrolyzing the substrate molecule and generating chemiluminescent signal.
2,000 cells in 6 uL/well were dispensed into white wall/solid bottom 1536-well plates using a Multidrop Combi (Thermo Scientific) dispenser. After incubation 37 C and 5% CO2 overnight, 23 nL compound or DMSO only were transferred by a pin tool. The plates were incubated for 6 hr at 37 C and 5% CO2. 3 ul PathHunter detection reagent (Discoverx) was then added to each well and following 60 min incubation at room temperature, chemiluminescence was quantified on a ViewLux CCD-based plate reader.
Consider `O=c1[nH]c(=O)n([C@H]2C[C@H](O)[C@@H](CO)O2)cc1Br`, for which the max response was -2.48% (inactive). As for `CC(C)(Oc1ccc(CCNC(=O)c2ccc(Cl)cc2)cc1)C(=O)O`, the max response is 9.62% (inactive). With `NC(=Nc1ccccc1)Nc1ccccc1`, the max response is -2.99% (inactive) and 6.68% (inactive). Regarding `CCCCOCCOCCOCc1cc2c(cc1CCC)OCO2`, the max response was -0.481% (inactive) and -4.29% (inactive). As for `CC(=O)Nc1nnc(S(N)(=O)=O)s1`, the max response was -2.77% (inactive). To `Nc1ncn([C@@H]2O[C@H](CO)[C@@H](O)[C@H]2O)c(=O)n1` belongs -2.48% (inactive) and -2.55% (inactive). Regarding `COC(=O)[C@H]1[C@H]2C[C@@H]3c4[nH]c5cc(OC)ccc5c4CCN3C[C@H]2C[C@@H](OC(=O)c2cc(OC)c(OC)c(OC)c2)[C@@H]1OC`, the max response is 4.44% (inactive) and 8.97% (inactive). On to `COc1cc(Cc2cnc(N)nc2N)cc(OC)c1OC`, for which the max response is -3.22% (inactive). `NC(=O)N1c2ccccc2C=Cc2ccccc21`: the max response was -1.1% (inactive) and -0.275% (inactive). For the molecule `COc1ccc(CN(CCN(C)C)c2ccccn2)cc1`, the max response is -5.33% (inactive).

Regarding `CC(=O)[C@@]1(O)CC[C@H]2[C@@H]3CCC4=CC(=O)CC[C@]4(C)[C@H]3CC[C@@]21C`, the max response is -2.31% (inactive). As for `CN=C(NC#N)NCCSCc1nc[nH]c1C`, the max response was 0.401% (inactive). Consider `Nc1nc(N)c2nc(-c3ccccc3)c(N)nc2n1`, for which the max response was -0.436% (inactive) and -0.649% (inactive). With `C[C@]12CCC(=O)C=C1CC[C@@H]1[C@@H]2C(=O)C[C@@]2(C)[C@H]1CC[C@]2(O)C(=O)CO` the figure was -0.227% (inactive); with `CCCCNC(=O)NS(=O)(=O)c1ccc(C)cc1`, -9.3% (inactive) and -3.45% (inactive).

On to `C[C@]12C=CC(=O)C=C1CC[C@H]1[C@@H]3C[C@@H](O)[C@](O)(C(=O)CO)[C@@]3(C)C[C@H](O)[C@@]12F`, for which the max response was 4.65% (inactive). Take `O=C(O)CCCCCCCC(=O)O`: the max response is -1.61% (inactive). Take `Cc1ccc(S(=O)(=O)NC(=O)NN2CCCCCC2)cc1`: the max response was -0.39% (inactive).
